Experimental data as given in the supplement of paper PMC11732987, “Enantioselective OTUD7B fragment discovery through chemoproteomics screening and high-throughput optimisation” (Communications Chemistry, 2025).

How the values were obtained:
Assay in all cases: log2 ratio of Biotin-Ahx-Ub-VS probe labelling (fragment/DMSO); higher = less target engagement (more negative = stronger competition), active = hit call of the paper (q ≤ 0.05, log2 ratio ≤ -1)
Settings in all cases: compound concentration: 200 uM; treatment time: 3 h
USP34 = USP34 (UniProt Q70CQ2)
Chain of USP34 (Q70CQ2 whole entry, the tested form may be a part): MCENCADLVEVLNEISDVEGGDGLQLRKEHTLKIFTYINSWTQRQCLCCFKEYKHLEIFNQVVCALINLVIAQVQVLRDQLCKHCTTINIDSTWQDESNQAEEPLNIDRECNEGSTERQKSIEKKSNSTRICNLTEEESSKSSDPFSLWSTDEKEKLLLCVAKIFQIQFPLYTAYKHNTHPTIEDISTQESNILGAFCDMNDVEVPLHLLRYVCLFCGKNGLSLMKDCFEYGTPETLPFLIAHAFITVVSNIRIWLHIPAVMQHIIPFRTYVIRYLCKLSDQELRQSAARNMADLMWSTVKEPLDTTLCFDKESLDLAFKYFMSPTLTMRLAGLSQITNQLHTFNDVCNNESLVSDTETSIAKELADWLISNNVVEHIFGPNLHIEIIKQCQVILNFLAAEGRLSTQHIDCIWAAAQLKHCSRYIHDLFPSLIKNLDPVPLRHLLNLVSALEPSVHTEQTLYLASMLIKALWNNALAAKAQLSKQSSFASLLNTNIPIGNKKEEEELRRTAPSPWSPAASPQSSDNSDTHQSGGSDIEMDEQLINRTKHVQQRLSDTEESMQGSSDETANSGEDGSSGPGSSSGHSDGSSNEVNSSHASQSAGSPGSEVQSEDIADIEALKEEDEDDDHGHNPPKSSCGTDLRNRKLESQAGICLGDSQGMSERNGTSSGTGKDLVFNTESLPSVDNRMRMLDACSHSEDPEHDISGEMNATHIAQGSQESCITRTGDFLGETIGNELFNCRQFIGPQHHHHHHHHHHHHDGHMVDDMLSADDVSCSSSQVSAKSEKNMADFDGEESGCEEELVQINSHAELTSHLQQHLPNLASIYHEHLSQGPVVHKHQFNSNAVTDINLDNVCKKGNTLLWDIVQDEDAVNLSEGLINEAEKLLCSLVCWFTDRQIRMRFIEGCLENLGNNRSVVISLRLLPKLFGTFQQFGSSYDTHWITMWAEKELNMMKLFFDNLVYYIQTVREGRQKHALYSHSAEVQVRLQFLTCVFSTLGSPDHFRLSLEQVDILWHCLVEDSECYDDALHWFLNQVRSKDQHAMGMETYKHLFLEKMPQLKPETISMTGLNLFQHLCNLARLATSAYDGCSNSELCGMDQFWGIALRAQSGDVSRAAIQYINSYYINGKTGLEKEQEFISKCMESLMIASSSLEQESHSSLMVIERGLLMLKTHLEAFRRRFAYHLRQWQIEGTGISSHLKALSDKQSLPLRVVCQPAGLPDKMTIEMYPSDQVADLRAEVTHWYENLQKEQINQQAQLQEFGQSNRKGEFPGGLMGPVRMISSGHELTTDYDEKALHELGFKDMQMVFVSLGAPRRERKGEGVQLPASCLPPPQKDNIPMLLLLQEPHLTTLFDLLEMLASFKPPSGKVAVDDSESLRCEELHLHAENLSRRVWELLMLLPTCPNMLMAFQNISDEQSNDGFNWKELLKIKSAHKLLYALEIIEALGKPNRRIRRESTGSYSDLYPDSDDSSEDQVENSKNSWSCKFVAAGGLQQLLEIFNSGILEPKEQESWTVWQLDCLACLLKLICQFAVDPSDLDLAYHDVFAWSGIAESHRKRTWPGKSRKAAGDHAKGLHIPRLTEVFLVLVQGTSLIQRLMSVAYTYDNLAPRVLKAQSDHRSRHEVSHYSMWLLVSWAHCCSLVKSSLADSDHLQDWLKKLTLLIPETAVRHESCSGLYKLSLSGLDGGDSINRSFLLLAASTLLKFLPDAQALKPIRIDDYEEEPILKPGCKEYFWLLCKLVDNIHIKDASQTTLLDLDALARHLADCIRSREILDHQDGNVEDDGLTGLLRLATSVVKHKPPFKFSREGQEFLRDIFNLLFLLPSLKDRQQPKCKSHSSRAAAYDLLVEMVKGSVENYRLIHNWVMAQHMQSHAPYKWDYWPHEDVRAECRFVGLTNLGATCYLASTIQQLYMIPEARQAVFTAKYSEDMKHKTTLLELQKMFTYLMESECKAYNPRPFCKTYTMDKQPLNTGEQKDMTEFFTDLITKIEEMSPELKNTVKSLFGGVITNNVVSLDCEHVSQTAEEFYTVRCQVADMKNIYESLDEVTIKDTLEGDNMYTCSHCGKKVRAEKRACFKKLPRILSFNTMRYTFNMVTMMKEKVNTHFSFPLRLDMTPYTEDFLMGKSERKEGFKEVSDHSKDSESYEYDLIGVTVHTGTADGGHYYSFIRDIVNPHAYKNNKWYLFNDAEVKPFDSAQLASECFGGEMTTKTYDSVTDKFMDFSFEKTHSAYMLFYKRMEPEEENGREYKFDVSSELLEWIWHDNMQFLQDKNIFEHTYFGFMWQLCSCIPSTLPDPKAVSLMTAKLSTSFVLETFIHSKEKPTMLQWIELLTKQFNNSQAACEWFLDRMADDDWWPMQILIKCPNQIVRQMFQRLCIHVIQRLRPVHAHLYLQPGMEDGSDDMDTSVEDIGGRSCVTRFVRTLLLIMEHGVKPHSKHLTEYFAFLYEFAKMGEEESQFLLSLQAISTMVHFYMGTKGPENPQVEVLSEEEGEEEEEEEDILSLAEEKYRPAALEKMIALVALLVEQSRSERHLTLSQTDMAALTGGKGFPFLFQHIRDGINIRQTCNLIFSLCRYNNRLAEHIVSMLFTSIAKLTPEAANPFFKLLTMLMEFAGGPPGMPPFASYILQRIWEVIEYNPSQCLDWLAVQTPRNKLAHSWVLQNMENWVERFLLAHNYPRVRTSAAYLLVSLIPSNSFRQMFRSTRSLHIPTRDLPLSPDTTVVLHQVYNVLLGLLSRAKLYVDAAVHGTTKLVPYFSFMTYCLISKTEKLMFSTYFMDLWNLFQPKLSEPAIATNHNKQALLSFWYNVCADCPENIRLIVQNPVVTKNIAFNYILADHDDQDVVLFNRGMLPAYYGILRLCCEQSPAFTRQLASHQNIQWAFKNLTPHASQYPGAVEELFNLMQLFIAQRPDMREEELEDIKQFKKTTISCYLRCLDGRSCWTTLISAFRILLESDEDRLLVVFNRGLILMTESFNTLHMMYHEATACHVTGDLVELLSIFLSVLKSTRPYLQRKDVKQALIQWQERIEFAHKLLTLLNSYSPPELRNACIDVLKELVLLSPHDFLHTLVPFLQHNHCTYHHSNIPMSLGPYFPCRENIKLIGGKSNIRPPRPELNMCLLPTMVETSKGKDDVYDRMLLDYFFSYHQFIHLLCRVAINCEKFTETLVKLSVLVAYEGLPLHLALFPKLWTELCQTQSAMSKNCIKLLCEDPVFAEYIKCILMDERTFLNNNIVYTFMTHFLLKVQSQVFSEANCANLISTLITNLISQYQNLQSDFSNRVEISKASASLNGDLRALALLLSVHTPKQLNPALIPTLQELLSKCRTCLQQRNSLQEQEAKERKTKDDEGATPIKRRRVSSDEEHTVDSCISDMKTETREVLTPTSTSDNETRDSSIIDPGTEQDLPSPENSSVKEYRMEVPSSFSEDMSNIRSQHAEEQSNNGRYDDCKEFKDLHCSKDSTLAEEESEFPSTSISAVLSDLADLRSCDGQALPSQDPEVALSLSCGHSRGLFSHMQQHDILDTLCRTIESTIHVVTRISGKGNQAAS
Procedure, shortened: (§1)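 Labelled DUBs from HEK293T lysate were NeutrAvidin-enriched, digested with LysC and trypsin, and run by diaPASEF LC-MS/MS. Before that, each 495 µg sample in Tris/CHAPS/IGEPAL buffer with protease inhibitors was treated in triplicate with fragment at 200 µM or vehicle for 3 h, then with Biotin-Ahx-Ub-VS at 0.5 µM final for 1 h. Values are average log2 ratios of fragment over vehicle by unpaired t-test, based on global-median-normalised Spectronaut label-free quantities from proteins with ≥2 unique peptides.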

USP36 = target: T1, USP36 (UniProt Q9P275)
T1 sequence (whole entry): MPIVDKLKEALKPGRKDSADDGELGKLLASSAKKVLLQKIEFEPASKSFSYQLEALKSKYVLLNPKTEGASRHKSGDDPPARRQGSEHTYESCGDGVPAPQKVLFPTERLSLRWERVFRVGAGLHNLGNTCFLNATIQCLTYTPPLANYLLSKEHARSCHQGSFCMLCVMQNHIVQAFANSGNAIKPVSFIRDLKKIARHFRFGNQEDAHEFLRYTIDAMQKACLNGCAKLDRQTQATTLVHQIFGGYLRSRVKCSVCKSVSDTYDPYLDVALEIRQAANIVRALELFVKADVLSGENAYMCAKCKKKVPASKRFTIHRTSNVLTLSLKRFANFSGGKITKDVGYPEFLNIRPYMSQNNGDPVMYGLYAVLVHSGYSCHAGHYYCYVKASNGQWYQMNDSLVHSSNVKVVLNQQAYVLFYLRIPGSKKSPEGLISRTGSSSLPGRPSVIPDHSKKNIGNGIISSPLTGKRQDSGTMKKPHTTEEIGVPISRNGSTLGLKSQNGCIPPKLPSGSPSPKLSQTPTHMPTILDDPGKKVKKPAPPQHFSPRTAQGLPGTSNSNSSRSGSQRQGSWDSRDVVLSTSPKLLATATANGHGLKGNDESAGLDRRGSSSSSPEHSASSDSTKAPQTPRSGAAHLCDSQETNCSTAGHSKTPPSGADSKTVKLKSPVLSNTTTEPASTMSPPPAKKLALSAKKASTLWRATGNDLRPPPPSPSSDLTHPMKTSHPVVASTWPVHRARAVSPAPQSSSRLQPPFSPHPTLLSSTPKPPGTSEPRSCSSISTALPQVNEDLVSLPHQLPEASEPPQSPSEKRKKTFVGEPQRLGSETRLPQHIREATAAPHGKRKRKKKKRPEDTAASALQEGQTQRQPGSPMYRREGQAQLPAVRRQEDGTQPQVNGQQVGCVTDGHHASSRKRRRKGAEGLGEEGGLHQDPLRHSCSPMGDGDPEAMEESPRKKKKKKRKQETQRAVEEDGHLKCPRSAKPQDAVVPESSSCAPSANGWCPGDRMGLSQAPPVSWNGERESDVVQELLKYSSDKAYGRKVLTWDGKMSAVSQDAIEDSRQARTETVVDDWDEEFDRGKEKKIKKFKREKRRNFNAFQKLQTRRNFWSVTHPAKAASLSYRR
Procedure, shortened: as §1

USP38 = target: T2, USP38 (UniProt Q8NB14)
T2 sequence (whole entry): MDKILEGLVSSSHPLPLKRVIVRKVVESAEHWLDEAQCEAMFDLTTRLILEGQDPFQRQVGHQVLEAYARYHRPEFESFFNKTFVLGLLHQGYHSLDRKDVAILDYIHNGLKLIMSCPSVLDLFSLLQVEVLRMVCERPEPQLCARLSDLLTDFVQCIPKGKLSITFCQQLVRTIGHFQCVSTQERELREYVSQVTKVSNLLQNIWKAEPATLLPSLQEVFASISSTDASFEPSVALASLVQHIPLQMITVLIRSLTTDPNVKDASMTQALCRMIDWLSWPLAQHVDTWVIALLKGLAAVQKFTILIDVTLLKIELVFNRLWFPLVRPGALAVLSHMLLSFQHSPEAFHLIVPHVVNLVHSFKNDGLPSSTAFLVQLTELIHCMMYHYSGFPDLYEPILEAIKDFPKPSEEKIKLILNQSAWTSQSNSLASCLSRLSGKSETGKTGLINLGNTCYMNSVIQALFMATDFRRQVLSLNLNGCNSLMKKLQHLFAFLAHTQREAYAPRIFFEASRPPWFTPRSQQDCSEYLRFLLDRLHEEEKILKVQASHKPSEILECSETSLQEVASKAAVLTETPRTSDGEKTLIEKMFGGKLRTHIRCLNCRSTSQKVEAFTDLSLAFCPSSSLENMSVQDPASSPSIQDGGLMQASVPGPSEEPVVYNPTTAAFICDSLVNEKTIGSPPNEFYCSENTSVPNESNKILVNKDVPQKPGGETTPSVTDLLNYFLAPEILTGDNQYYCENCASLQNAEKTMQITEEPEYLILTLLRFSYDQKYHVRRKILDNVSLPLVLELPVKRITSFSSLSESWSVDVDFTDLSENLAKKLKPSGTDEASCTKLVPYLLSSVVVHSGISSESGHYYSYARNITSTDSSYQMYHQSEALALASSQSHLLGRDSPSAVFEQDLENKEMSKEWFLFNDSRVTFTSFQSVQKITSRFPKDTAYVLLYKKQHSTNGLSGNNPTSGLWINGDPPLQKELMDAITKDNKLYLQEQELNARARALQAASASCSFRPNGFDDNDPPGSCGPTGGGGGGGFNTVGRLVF
Procedure, shortened: as §1

USP39 = target: T3, USP39 (UniProt Q53GS9)
T3 sequence (whole entry): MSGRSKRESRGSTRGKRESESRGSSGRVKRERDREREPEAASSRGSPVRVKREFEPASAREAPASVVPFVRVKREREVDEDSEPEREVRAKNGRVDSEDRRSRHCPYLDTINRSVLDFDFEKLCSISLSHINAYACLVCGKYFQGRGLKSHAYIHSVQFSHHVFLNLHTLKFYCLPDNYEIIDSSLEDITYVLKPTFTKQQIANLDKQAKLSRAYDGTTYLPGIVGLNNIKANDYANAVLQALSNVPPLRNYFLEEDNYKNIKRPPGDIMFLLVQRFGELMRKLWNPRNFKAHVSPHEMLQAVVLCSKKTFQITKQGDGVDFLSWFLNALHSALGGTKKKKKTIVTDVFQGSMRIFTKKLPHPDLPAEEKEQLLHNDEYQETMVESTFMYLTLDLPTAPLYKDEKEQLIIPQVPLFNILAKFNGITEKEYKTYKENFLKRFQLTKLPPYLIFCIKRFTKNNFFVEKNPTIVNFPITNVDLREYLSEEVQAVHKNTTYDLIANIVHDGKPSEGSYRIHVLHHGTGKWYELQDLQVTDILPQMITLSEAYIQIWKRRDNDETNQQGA
Procedure, shortened: as §1

USP4 = target: T4, USP4 (UniProt Q13107)
T4 sequence (whole entry): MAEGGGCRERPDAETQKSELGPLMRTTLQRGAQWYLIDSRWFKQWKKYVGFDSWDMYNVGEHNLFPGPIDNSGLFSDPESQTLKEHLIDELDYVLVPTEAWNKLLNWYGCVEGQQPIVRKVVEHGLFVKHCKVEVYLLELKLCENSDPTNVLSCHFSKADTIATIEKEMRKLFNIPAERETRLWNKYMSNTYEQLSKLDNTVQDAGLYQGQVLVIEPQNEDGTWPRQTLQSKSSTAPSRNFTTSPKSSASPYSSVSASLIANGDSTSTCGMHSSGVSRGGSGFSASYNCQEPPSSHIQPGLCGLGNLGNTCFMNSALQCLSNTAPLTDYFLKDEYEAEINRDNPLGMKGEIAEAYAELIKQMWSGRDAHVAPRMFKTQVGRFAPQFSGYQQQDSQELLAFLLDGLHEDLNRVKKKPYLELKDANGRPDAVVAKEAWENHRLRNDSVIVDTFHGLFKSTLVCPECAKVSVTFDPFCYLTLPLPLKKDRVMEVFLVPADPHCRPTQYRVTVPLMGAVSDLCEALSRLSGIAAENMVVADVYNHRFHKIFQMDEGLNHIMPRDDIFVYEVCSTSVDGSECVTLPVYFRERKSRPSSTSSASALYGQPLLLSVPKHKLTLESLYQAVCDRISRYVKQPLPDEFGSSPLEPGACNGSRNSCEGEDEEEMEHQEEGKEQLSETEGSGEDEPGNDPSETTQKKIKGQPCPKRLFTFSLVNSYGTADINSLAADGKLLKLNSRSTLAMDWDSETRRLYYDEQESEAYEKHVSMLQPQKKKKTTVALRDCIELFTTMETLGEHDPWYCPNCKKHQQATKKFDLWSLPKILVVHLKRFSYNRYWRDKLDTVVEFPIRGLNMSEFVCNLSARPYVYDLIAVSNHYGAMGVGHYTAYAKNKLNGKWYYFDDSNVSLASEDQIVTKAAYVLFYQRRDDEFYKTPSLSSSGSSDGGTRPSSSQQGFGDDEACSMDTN
Procedure, shortened: as §1

Measured: log2 ratio of Biotin-Ahx-Ub-VS probe labelling

O=C(CCl)N1CCCC2CCCCC21 (stereo not given)
inactive: USP34 -0.14 | USP36 -0.176 | USP38 -0.0442 | USP39 -0.107 | USP4 -0.14
